GluA2 TARP mod: modulators of AMPA receptor GluA2-stargazin complexes; O88602+P19491; HEK293 GluA2+stargazin, membrane potential dye (FDSS), glutamate EC50; hits were called plate by plate, in both directions; calls only at 30 µM; actives 3.5% (n = 40,000); AID 1259245;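 active means any of four per-well response measures lying three or more SD from its plate-wide compound average, in either direction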
GIRK2 act: GIRK2 channel activators by thallium flux; P48051; 34,000 tested, under 10 active; activation (% efficacy), % for hits at 37.5 µM; AID 1259324; HEK293 GIRK2/NPY4 cells, thallium flux fluorescence;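 active means primary screen hit, no activity in plain HEK293 cells, and in GIRK2-only cells above 5% efficacy rising with concentration; inactive means the rest, including fluorescent compounds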;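 further: efficacy is normalized control-subtracted fluorescence 15 s after thallium addition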
Active calls of the source: *; i = inactive; / = no result shown; + = active, no number; ! = not confirmed by another sample. The sample as a whole holds a higher share of hits than the screen did.

SMILES	GluA2 TARP mod	GIRK2 act
O=C(CCS(=O)(=O)c1ccc(Cl)cc1)Nc1nnc(-c2ccccn2)o1	+	i
Cc1cc(NC(=O)C2CCCN2S(=O)(=O)c2ccc(Cl)s2)on1 (stereo not given)	/	i
CSc1ccccc1NC(=O)Cn1c(-c2cnccn2)nc2ccccc21	+	i
CC(C)NC(=O)CSc1nnc2n(Cc3ccccc3)c(=O)c3ccc(C(=O)NC(C)C)cc3n12	+	i
Cc1cc(Br)cc(C)c1OCC(=O)Nc1ccc2c(c1)OCCO2	i	i
CCOc1ccc(CC(=O)Nc2nc3c(OC)cc([N+](=O)[O-])cc3s2)cc1	i	/
Cn1c(=O)c2c(nc(N=Nc3c(O)[nH]c4ccccc34)n2Cc2ccccc2)n(C)c1=O	i	/
Cc1cc(Nc2ccc(Cl)cc2)nc(-n2cc([N+](=O)[O-])cn2)n1	+	i
CCOc1ccccc1NC(=O)C(=O)NCC1CCN(c2ncccn2)CC1	i	i
COCCCn1c(N)c(S(=O)(=O)c2ccc(Cl)cc2)c2nc3ccccc3nc21	+	i
CCc1ccc(OCCOCC(O)CN2CCN(Cc3ccc4c(c3)OCO4)CC2)cc1 (stereo not given)	+	/
COc1ccc(C(=O)Nc2nnc(-c3cccs3)o2)cc1OC	+	/
COc1ccc(C2(CNC(=O)C(=O)NCc3ccc(F)cc3)CCCC2)cc1	/	i
Cc1ccc(S(=O)(=O)NCCC(=O)N/N=c2/sc3ccccc3n2C)cc1	i	/
CC(=O)c1ccc(NC(=O)Cn2nc(C(=O)N3CCOCC3)cc2C)cc1	i	i
CCn1c(C2CC(=O)N(Cc3ccccc3)C2)nc2ccccc21 (stereo not given)	i	/
Cc1ccc(C)c(-c2csc(NC(=O)Cc3ccc(S(C)(=O)=O)cc3)n2)c1	i	/
O=C(Nc1ccc(OC(F)(F)F)cc1)c1ccc(S(=O)(=O)NCc2cccs2)o1	+	i
Cc1nn(C2CCS(=O)(=O)C2)c(C)c1CC(=O)Nc1ccc(F)c(Cl)c1 (stereo not given)	i	i
COc1ccc(CNC(=O)C(=O)Nc2ccc3c(c2)N(C(=O)C(C)C)CCC3)cc1	i	i
CCOCCN1N=C(c2ccc(F)cc2)Cn2c1nc1c2c(=O)n(C)c(=O)n1C	i	/
O=C(Nc1nc(CC(=O)N2CCN(c3ccccc3)CC2)cs1)c1ccc(=O)[nH]c1	i	i
COc1ccc(C)c2sc(N(CCN3CCOCC3)C(=O)c3ccc(Cl)cc3)nc12	i	/
O=C(Cn1cnc(-c2cccs2)cc1=O)NCC(F)(F)F	+	i
Cc1cc2nc(N(CCN3CCOCC3)C(=O)c3ccco3)sc2cc1C	i	i
SMILES	GluA2 TARP mod	GIRK2 act
O=C(Nc1c2c(nn1-c1ccc(F)cc1)CSC2)C(=O)N1CCCC1	+	/
CCOc1ccc(C(=O)NCC2CCN(S(C)(=O)=O)CC2)cc1	i	i
O=C(Nc1ccc(N2CCCCS2(=O)=O)cc1)C(=O)NC1CCCC1	i	/
Cc1ccc(NC(=O)C(=O)N2CCN(c3cccc(Cl)c3)CC2)c([N+](=O)[O-])c1	i	/
O=C(Cc1cccc2ccccc12)Nc1ccc(CC(=O)NC2CC2)cc1	i	i
Cc1nc(N2CCN(c3ccccc3F)CC2)c2c3c(sc2n1)CCCC3	i	/
Cc1nc(N2CCN(CCO)CC2)nc(N2CCCCC2)c1[N+](=O)[O-]	i	i
COCCNC(=O)NCC1(c2cccs2)CC1	+	i
CS(=O)(=O)c1ccc(CC(=O)Nc2nnc(CS(=O)(=O)c3ccccc3)o2)cc1	i	i
Cn1nc(NC(=O)Cc2ccc(F)cc2)c2c1NC(=O)CC2c1ccco1 (stereo not given)	i	i
COc1ccccc1-c1cnn2c(NCCc3ccccc3)cc(C)nc12	+	i
COc1ccc(S(=O)(=O)N2CCN(c3ccc(-c4cccs4)nn3)CC2)cc1OC	i	i
O=C(Cn1nc2c(c1NC(=O)CC1CCCCC1)CSC2)NCC1CCCO1 (stereo not given)	i	i
O=C(NC1CCCCC1N1C(=O)CSC1=O)c1ccc(-n2cccc2)cc1 (stereo not given)	i	i
Cn1nc2c3c(cccc3c1=O)-c1ccccc1-2	+	/
COc1ccccc1CNC(=O)CC1CCCCN1S(=O)(=O)c1ccc(C)cc1 (stereo not given)	+	/
NS(=O)(=O)c1ccc(NC(=O)CC2Sc3ccccc3NC2=O)cc1 (stereo not given)	i	/
CCOC(=O)c1sc2cccc(F)c2c1S(=O)(=O)Nc1cc(Cl)c(OC)cc1OC	+	/
O=C1CNC(=O)C2(CCCC2)N1	i	i
COCC(C)NC(=O)C(=O)Nc1ccon1 (stereo not given)	i	/
COc1ccc(OCCCN2C(=O)C3(OCCCO3)c3cccc(C)c32)cc1	+!	i
COc1ccc(NC(=O)c2ccc(=O)n(CC(=O)Nc3ccc(OC)cc3OC)n2)cc1	i	i
COc1ccc(S(=O)(=O)NCC(C)(O)C2CC2)cc1Cl (stereo not given)	i	i
O=C(Cn1nc(-c2ccco2)ccc1=O)Nc1ccccc1[N+](=O)[O-]	i	i
COc1ccc(S(=O)(=O)NCC2CCN(C)CC2)cc1	i	i
SMILES	GluA2 TARP mod	GIRK2 act
O=C(Nc1ccc2c(c1)N(C(=O)C1CCCC1)CC2)c1ccc(C(F)(F)F)cc1	i	/
COc1ccccc1C1(C(=O)N2CCC(c3cccs3)CC2)CCOCC1	+	i
COc1cccc(C(=O)N2CCN(c3ncnc4c3nnn4-c3cccc(OC)c3)CC2)c1	i	/
CC(C)S(=O)(=O)c1ccc(C(=O)Nc2nc3cc4c(cc3s2)OCCO4)cc1	i	i
C=CCN1CC(c2nc3ccccc3n2Cc2ccc(C(C)(C)C)cc2)CC1=O (stereo not given)	i	/
O=C(Nc1ccc(CC(=O)N2CCC(O)CC2)cc1)c1cc(-c2ccco2)on1	/	i
COc1ccc(NC(=O)CSc2nnc(C)c3ccccc23)c(OC)c1	i	i
CC(=O)Oc1ccc2c(=O)c(Oc3ccc(I)cc3)coc2c1	i	/
O=C(Nc1nc2ccccc2s1)C(=O)N1CCC(Cc2ccccc2)CC1	i	/
COc1ccc2nc(N(CCN3CCOCC3)C(=O)c3ccc(Br)s3)sc2c1	+	/
CSc1ncccc1C(=O)N1CCC(CNC(=O)C2(c3ccc(Cl)cc3)CCCC2)CC1	+	i
COc1ccc(C)c2sc(N(CCN3CCOCC3)C(=O)c3ccccc3)nc12	i	/
O=C(CSc1ccc(-c2ccc3ccccc3c2)nn1)Nc1ccc2c(c1)OCO2	i	i
Nc1nc2ccc(OC(F)(F)F)cc2s1	+	i
O=C(Cc1cc(-c2ccc3c(c2)OCCO3)on1)NCc1cccs1	+	i
CSc1ncccc1C(=O)N1CCC(CNC(=O)c2ccccc2F)CC1	+	i
C=C(C)CN1CCN(c2cc(C)nc3c4c(C)cc(C)nc4nn23)CC1	+	i
O=C(Nc1ccc(OC(F)(F)F)cc1)c1ccc(=O)n(Cc2cccc(F)c2)n1	i	i
COc1ccc(CCNC(=O)CC2CCCCN2S(=O)(=O)c2ccc(Cl)cc2)cc1 (stereo not given)	+	/

Compound activity as filed in PubChem.
